test: probe aLAP1 signal on lysate-treated microarray – cell lysate, small-molecule microarray, COS7 lysate, primary screen (AID 1124); conditions: probe aLAP1, fluorescence, higher = more signal;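 also: lysate comes from COS7 cells expressing LAP1 and is applied at 0.3 µg/mL; score merges spot fluorescence near 667 nm with signal-to-noise over triplicate slides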

SMILES	composite z-score
COC(=O)CC=C[C@H](C)[C@H](CO)NS(=O)(=O)c1ccc(C)cc1	0.121
C#CCCCON=C1C[C@@H](O)[C@@H](O)[C@@H]2[C@@H]3C(=O)N(c4cccc(Oc5ccccc5)c4)C(=O)[C@@H]3CC[C@@H]12	-0.164
CC(C)(C)OC(=O)CC[C@]1(C(N)=O)COC(c2ccc(OCCCO)cc2)=N1	1.44
CC[C@@H](c1ccccc1)n1c(=O)n2n(c1=O)[C@H]1[C@H](O)[C@@H]3O[C@@H]3C(=NOCC=C(C)CCC=C(C)C)[C@H]1CC2	-0.194
COc1ccc(O[C@H]2C=C[C@@H](c3ccccc3)O[C@@H]2COC(=O)CCC(C)=NOC(C)CN2CCCCc3nc(C)c(C)cc32)cc1 (stereo not given in full)	-0.312
CC=CC1=C(CO)[C@H](O)[C@H]2O[C@H]2[C@H]1O	-0.182
CC(=O)OC[C@H]1O[C@@H](ON=C[C@@H](C)[C@H](OCc2ccccc2)C(C)C)[C@H](OC(C)=O)[C@@H](OC(C)=O)[C@@H]1OC(C)=O	-0.246
CC(C)[C@@H](OCc1ccccc1)[C@H](C)C=NOC[C@@H](C)[C@H](OCc1ccccc1)C(C)C	-0.0427
[N-]=[N+]=NCc1ccccc1[C@@H]1OC(c2ccc(OCCCO)cc2)=N[C@]1(Cc1ccccc1)C(=O)N1CCOCC1	0.827
CCCC=C(CCC)[C@@H](NC(=O)c1ccc(-c2ccccc2)cc1)c1ccc(C(=O)OC)cc1	-0.075

Source: PubChem BioAssay
